In PubChem BioAssay AID602475 (National Center for Advancing Translational Sciences (NCATS), 2012):
Inconclusive results are not listed. Values without a mark were called inactive. Activity calls are given as the source filed them. The call rests on the fitted dose curve; in most records, active means well fitted inhibition curve with a large enough effect; inconclusive means small, poorly fitted or top-dose-only effect; inactive means no such curve, though single readings can be large or run the other way.

Target: Luciferin 4-monooxygenase (Photinus pyralis) (UniProt P08659)
Sequence (P08659 whole entry, looked up): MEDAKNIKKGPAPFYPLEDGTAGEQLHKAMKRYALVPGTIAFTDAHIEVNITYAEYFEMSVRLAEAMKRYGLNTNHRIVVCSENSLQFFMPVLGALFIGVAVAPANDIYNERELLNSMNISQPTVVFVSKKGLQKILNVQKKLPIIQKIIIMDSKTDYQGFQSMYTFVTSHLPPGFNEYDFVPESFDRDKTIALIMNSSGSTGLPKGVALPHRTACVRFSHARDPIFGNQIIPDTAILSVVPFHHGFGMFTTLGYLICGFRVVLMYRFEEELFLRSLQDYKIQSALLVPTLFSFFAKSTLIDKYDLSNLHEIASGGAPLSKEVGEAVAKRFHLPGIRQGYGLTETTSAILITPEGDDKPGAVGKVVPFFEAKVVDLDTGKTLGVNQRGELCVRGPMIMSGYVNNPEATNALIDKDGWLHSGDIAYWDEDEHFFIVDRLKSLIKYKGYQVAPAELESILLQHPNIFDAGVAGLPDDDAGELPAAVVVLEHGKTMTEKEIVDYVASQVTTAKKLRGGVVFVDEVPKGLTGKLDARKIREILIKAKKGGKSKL
Experiment: FLuc inhibitory activity for the follow-up compounds in a biochemical assay with an in-house formulation of detection reagent
Conditions: purified FLuc, luminescence; series mostly up to 25.6 µM; activity change, negative = inhibition: at the top concentration
Description: NCGC Assay Overview: Firefly (Photinus pyralis) luciferase is one of the most commonly used transcriptional reporters. It is considered one of the more dynamically responsive reporters - that is, responsive to changes in reporter transcription - as it requires no post-translational modifications and is enzymatically active directly after protein synthesis (Wood, 1998). With no endogenous expression in mammalian cells and without the requirement of external excitation, it offers very little background signal, thus generally providing excellent signal to background for most assays. Previous profiling work to determine the prevalence of compounds that affect FLuc enzymatic activity (PubChem AID 411) identified that ~3% of the MLSMR library (then at ~72K) inhibited FLuc (Auld et al., 2008). […] Of the compounds identified in this profile that inhibited FLuc, 151 compounds were selected for further analysis, in an effort to better understand their mode of inhibiting FLuc. The assay described here was to determine the activity of the compounds in a FLuc assay that used an in-house formulation of detection reagent.
NCGC Assay Protocol Summary: Reagents: 300mM Tris-HCl, 300mM Trizma base, 300mM MgCl, 1% Triton-X100, 5mM DTT, 500uM Coenzyme A trilithium salt (Sigma #C3019),450uM ATP (Sigma #A7699), 1mM D-luciferin sodium salt monohydrate (Biosynth #L8240); 10nM P. pyralis luciferase (Sigma #L9506) Control compounds used were two known firefly luciferase inhibitors (3-(5-(3-chlorophenyl)-1,2,4-oxadiazol-3-yl)benzoic acid and 5-(2-fluorophenyl)-3-phenyl-1,2,4-oxadiazole), and DMSO. Assay Summary: Six microliters of buffer containing firefly luciferase (final concentrations: 50mM Tris acetate, 10nM P. pyralis luciferase) are dispensed into each well of a Greiner white, solid-bottom 1536-well format plate using a flying reagent dispenser (FRD). These assay plates were then treated with 23nL of compound or DMSO using a Kalypsys pin tool, which allows for delivery of a 12-point intraplate titration of each compound to the assay plate (quantitative HTS), with final compound concentrations ranging from approximately ~25uM to 0.1nM. Three microliters of 3X in-house detection reagent was then delivered by FRD to each well (final concentrations in assay: 300mM Tris-HCl, 300mM Trizma base, 300mM MgCl, 1% Triton-X100, 5mM DTT, 500uM Coenzyme A trilithium salt, 450uM ATP, 1mM D-luciferin sodium salt monohydrate). Luciferase activity was then measured using a ViewLux CCD imager (PerkinElmer), with an average exposure time of 2-30 seconds (2X binning, medium/high gain).

| SMILES | activity change, negative = inhibition [%] | Potency |
| --- | --- | --- |
| O=C(O)c1cccc(NC(=O)c2cccc(NC(=O)C3CCCO3)c2)c1 (stereo not given) | -14.9 |  |
| Nc1ccc(-c2nc3ccc(N)cc3s2)cc1 |  | 4.91 µM (active) |
| Cc1ccc(C(=O)Nc2cccc(C(=O)O)c2)cc1 |  | 13.8 µM (active) |
| CCOc1ccc2nc(NC(=O)c3ccccc3)sc2c1 |  | 6.19 µM (active) |
| Nc1ccc2nc(-c3ccccc3)sc2c1 |  | 2.19 µM (active) |
| O=C(Nc1ccccc1C(=O)O)c1cc(S(=O)(=O)NCc2ccccc2)ccc1Cl | -17.5 |  |
| Cc1ccc(C(=O)Nc2cccc(C(=O)O)c2)cc1S(=O)(=O)N1CCOCC1 | -8.83 |  |
| Nc1ccccc1C(=O)Nc1cccc(C(=O)O)c1 | -2.97 |  |
| c1ccc2sc(-c3ccc4c(c3)OCO4)nc2c1 |  | 4.91 µM (active) |
| O=C(O)c1cccc(NC(=O)c2cccc(S(=O)(=O)Nc3cccc(F)c3)c2)c1 | -12 |  |
| O=C(O)c1ccc(NC(=O)c2ccccc2NC(=O)c2ccccc2Cl)cc1 | -9.72 |  |
| Cc1ccc(C(=O)O/N=C(\N)c2ccccn2)c(Cl)c1 |  | 0.0619 µM (active) |
| O=C(O)c1cccc(NC(=O)c2ccc(Cl)c(S(=O)(=O)N3CCCCCC3)c2)c1 | -13.5 |  |
| CCOc1ccc2nc(NC(=O)Cc3cccs3)sc2c1 | -13.3 |  |
| COc1ccc2nc(NC(=O)c3nc(S(=O)(=O)Cc4ccc(C)cc4)ncc3Cl)sc2c1 | -19.5 |  |
| Cc1ccccc1C(=O)Nc1cccc(C(=O)Nc2ccccc2C(=O)O)c1 | -7.54 |  |
| Cc1ccc(C(=O)Nc2cccc(C(=O)O)c2)cc1S(=O)(=O)N1CCCC1 | -19.5 |  |
| Cc1ccc(NS(=O)(=O)c2ccc(Cl)c(C(=O)Nc3cccc(C(=O)O)c3)c2)cc1 | -3.21 |  |
| Nc1cccc(-c2nc3ccc(N)cc3s2)c1 |  | 3.9 µM (active) |
| O=C(Nc1ccccc1C(=O)O)c1cc(S(=O)(=O)Nc2cccc(F)c2)ccc1Cl | -17.3 |  |

| SMILES | activity change, negative = inhibition [%] | Potency |
| --- | --- | --- |
| COc1ccc2nc(NC(=O)C3CCN(S(=O)(=O)c4cccnc4)CC3)sc2c1 | 26.7 |  |
| COc1cc(C(=O)Nc2cc(C)c(O)c(-c3nc4ccccc4s3)c2)cc(OC)c1OC | -8.7 |  |
| Cc1ccc(C(=O)O/N=C(\N)c2ccccn2)cc1 |  | 0.0619 µM (active) |
| O=C(Nc1ccccc1C(=O)O)c1cc(S(=O)(=O)Nc2ccccc2)ccc1Cl | -7.63 |  |
| CN(C)c1cccc(C(=O)Nc2ccc(-c3nc4ccccc4s3)cc2)c1 | -13.2 |  |
| COc1ccc2nc(NC(=O)Cc3cccs3)sc2c1 | -18.1 |  |
| CCOc1ccc2nc(NC(=O)c3ccccn3)sc2c1 |  | 3.9 µM (active) |
| Cc1ccc2sc(-c3ccc(NC(=O)c4cc(-n5cnnc5)ccc4Cl)cc3)nc2c1 | 43.4 |  |
| CCOC(=O)N1CCN(CC(=O)Nc2nc3ccc(OC)cc3s2)CC1 | 3.07 |  |
| COc1ccc2nc(NC(=O)CCc3nc(-c4ccccc4F)no3)sc2c1 |  | 6.94 µM (active) |
| CCCC(=O)Nc1nc2ccc(OCC)cc2s1 | -37.4 |  |
| O=C(COC(=O)c1ccccc1[N+](=O)[O-])c1ccc2c(c1)OCO2 |  | 0.0619 µM (active) |
| O=C(O)c1cccc(NC(=O)c2ccc(COc3ccc(Cl)cc3)cc2)c1 | 7.3 |  |
| Cc1ccc(C(=O)Nc2ccc(C(=O)O)cc2)cc1S(=O)(=O)NCc1ccccc1 | -18.7 |  |
| COc1ccc(NS(=O)(=O)c2cccc(C(=O)Nc3ccccc3C(=O)O)c2)cc1 | -0.994 |  |
| COc1ccc2nc(NC(=O)CCc3ccc(OC)c(OC)c3)sc2c1 | -13.7 |  |
| O=C(Nc1ccccc1C(=O)O)c1cccc(NC(=O)c2ccccc2Br)c1 | -2.39 |  |
| COc1ccc2nc(NC(=O)c3cnccn3)sc2c1 |  | 4.38 µM (active) |
| Nc1ccccc1-c1nc2ccccc2s1 | -13.3 |  |
| Cc1ccc2sc(-c3ccc(N)cc3)nc2c1 |  | 6.19 µM (active) |
